The subject of this assay is VDR:RXRa (NR concentration 270 nM, RXRa partner concentration 90 nM). The assay is described as follows: PBM binding z-score (relative to random genomic background probes); higher = stronger binding; sequences stand for … in GC…GCGATTGACAGCGTAGAATGAAGG
Here is the method:
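Protein-binding microarray (Agilent 4x180K custom design, double-stranded 60-nt probes: 5' GC cap, 34-nt variable region, 24-nt constant primer region; full probe sequence given). Purified or IVT nuclear receptor:RXRα heterodimers (3:1 NR:RXRα, mostly 270:90 nM) or homodimers were incubated for 1 h in PBS with 2% milk and no ligand, then detected with Alexa488 antibodies. Fluorescence from o1-orientation probes (~5 replicates averaged) was converted to z-scores against 500 random hg19 background probes. Variable regions are seed direct-repeat (DR0–DR5) sites, all their single-nucleotide variants and half-site ablations.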
TATACAGGGTCAAAGGCCAGAGTCCGAATGTCGA yielded a PBM binding z-score of 4.8.

In turn, TCTAGTTTGTCACGGAGGTCACACACGACGGGTA gave a PBM binding z-score of 4.63.

The sequence GCTTACGGGTCAAAGGTTATATCATGAATAGAAT gave a PBM binding z-score of 5.71.

For GCATATAGTTAATACAAGGTGAAAGTCCGATTGT, the PBM binding z-score was determined as 0.11.

In turn, GCTATTAGTTGAGAGGGCAACCGAATGATTCTCG came in with a PBM binding z-score of 0.311.

In turn, TCGAGTAGGTTAGGGGCATTCCGAATGGCGTCGA displayed a PBM binding z-score of 0.256.

Turning to CCAGAGAGGTGAGAAGGTAACTCAGCCTCGATTA, the PBM binding z-score amounted to 0.23.

ACAGACAGGTGAGTGACGGTAACTCAGCTGGACG: the PBM binding z-score was -0.336.

The sequence CAAACTAGGTCATGAAAGGTCAAAGTCGAATGAC came in with a PBM binding z-score of 6.73.

ATCTCGAGGTAACAAGTTCAGTGAAAGAGAGGAC: the PBM binding z-score stood at 2.63.

As for GGTACAGGGTCAAGGCCAGAGTACGCGTATTGAT, the PBM binding z-score was 4.52.

As for GCTGCTAGGTCAGGTTGGTCAGCTATCGGGTACG, the PBM binding z-score worked out at 0.576.

CGTAGCAGGCCAATCTGGGTCACTCAAGGCTTGA returned a PBM binding z-score of 0.309.

Consider ATATGTAGGTTAGGTGGGGTCATTCAGACTAGGC, for which the PBM binding z-score was found to be 6.5.

Turning to ATATGTGGGTTAAGGGTCATTCAGGTTGGTTCGC, the PBM binding z-score came to 5.79.

The sequence ATATGTAGGTTAGCTCGGGTCATTCAGACTAGGC displayed a PBM binding z-score of 3.96.

Turning to CCTCGGAGGCCAACAGGAGGTCAGAGCTGCCAGA, the PBM binding z-score worked out at 2.07.

For ATCTCTAGGTAAAGATAGTGCAGTGAATGCAAAT, the PBM binding z-score was 0.0652.

Consider TCTATTAGTTGATTAAGGCAACCGAAACAGCGGA, for which the PBM binding z-score came to 0.578.

Sequence ACAGACAGGTGATGAACGTAACTCAGGCTATCAT registered a PBM binding z-score of -0.0512.

TCTCGGAGGACATGAAAGGTCAGAGCTCGACATC registered a PBM binding z-score of 2.81.

TCTATTAGTTGATTAGGGCAACCAAAACAGCGGA displayed a PBM binding z-score of 0.701.

As to ACTAGTTAGTCAGCTGAGGTCACACACAATTCGG, the PBM binding z-score came to 4.19.

Consider GATACAGGGTCAGCTAGAGGCCAGAGAATGGAAA, for which the PBM binding z-score amounted to 3.42.

Regarding CCTGCTAGGTCAATGGTCAACTAAAGCAGCTCGC, the PBM binding z-score came to 1.25.

In turn, GCTACCAGGCCATTTGGGTCACTCAATGACGGGC displayed a PBM binding z-score of 1.36.

TTACCAAGGTGAAAGGTCGCTGATGCACGCCTTG had a PBM binding z-score of 2.72.

Turning to TCATATCGGTAAATGCTAGGTGAAAGTCCGATCT, the PBM binding z-score was 0.566.

Sequence TTACCAAGGTGTAAGGTCGTTGATGCACGCCTTG registered a PBM binding z-score of 1.08.

Regarding ATCTCTAGGTAAAGTTCAGTGAAAGATCGATAGA, the PBM binding z-score is 1.73.

Regarding ATATGTAGGTTACATCCGGGTCACTCAGGCTATG, the PBM binding z-score came out at 3.71.

GGAACGAGGGCATTAGAGTTGATAGCATGGCGAT: the PBM binding z-score was 2.83.

In turn, GGAGCGAGGGCAAGTTGATAGCAGAGTTTGATGG had a PBM binding z-score of 0.407.

CGAACTAGGTCAAGGACAGAGAATCTCCGCACGC showed a PBM binding z-score of 1.02.

As for TCTAGCACGCCAGAGGGTCACTCAAGAGGTACGG, the PBM binding z-score is 1.37.

CCTGCTAGGCCAATGGTCAGCTAAAGCAGCTCGC: the PBM binding z-score was -0.792.

On to AGAACAAGGGCAATGAGTTGATAGCACGGGTGGC, for which the PBM binding z-score is 4.7.

For the sequence TCAGACAGGTGAAGGTAACTAAGGTACGCAGTCG, the PBM binding z-score was 1.01.

Sequence TCTAGGAGGACACGAAAGGTCAGAGCTCGACATC registered a PBM binding z-score of 3.42.

ATACCAAGGTGATCGTGACGTCGTTGATACTAAC returned a PBM binding z-score of 0.156.
